Screening results deposited in PubChem BioAssay by National Center for Advancing Translational Sciences (NCATS).
In the library only some 9% were active in any assay of this set; here they are far more common.
JMJD2A Tudor: inhibitors of human JMJD2A Tudor domain. O75164. AlphaScreen JMJD2A-Tudor / H3K4me3 peptide binding. Potency, µM (top dose mostly 114 µM), usual class: inhibitors. 4.4% of 390,000 active; also: nearly all actives have a fitted effect of over 50% in size
G9a inh: blocks human histone lysine methyltransferase G9a | Q96KQ7 | G9a H3K9 monomethylation, AlphaScreen, 2 h | Potency, µM (doses to about 102 µM), usual class: inhibitors | 8.8% of 350,000 active | AID 504332; also: nearly all actives have a fitted effect of over 75% in size
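Readings reflect AlphaScreen signal from monomethyl-H3K9 antibody detection. HMT at 20 nM; substrate b-H3K9 500 nM; cofactor SAM 20 uM; 2 h RT reaction; compounds tested as titrations in qHTS with 15 min preincubation.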
ALOX12 inh: blocks human arachidonate 12S-lipoxygenase | Potency, µM (top dose mostly 108 µM), usual class: inhibitors | P18054 | 1.1% of 580,000 active | purified 12hLO, xylenol orange hydroperoxide absorbance
Target sequence (P18054 whole entry, looked up): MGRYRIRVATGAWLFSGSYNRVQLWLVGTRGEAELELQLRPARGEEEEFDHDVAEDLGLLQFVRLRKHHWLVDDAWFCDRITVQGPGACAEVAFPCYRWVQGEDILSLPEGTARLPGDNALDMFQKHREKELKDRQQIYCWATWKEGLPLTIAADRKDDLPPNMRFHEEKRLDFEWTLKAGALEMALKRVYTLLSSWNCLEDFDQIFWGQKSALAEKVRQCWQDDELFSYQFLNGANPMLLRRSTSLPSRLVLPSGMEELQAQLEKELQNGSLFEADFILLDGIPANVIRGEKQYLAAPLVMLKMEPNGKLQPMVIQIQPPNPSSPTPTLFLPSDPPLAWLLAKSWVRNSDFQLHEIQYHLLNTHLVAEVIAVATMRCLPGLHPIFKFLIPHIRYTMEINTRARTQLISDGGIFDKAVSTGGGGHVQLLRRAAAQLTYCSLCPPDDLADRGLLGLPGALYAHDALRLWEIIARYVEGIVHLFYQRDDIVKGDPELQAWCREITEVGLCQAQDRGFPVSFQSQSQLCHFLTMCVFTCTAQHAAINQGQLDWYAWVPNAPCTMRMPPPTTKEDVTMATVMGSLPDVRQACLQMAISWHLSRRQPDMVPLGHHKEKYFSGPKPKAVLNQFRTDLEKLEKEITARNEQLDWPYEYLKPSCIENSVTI
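Purified human 12hLO at 150 nM in 25 mM Hepes, 0.01% Triton X-100, pH 7.0, preincubated 15 min at room temperature with compound. Reaction started with 40 uM arachidonic acid, 30 min at room temperature. Hydroperoxide measured by Fe-xylenol orange, 573/405 nm absorbance ratio.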
BAZ2B block: blocks human BAZ2B. Q9UIF8. AlphaScreen BAZ2B-H3K14Ac peptide displacement. Potency, µM (doses to about 114 µM), usual class: inhibitors. 4.4% of 360,000 active. AID 504333; also: nearly all actives have a fitted effect of over 60% in size
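AlphaScreen displacement of biotin-H3(5-23)K14Ac peptide (50 nM final) from BAZ2B (50 nM final) in PBS pH 7.4, 0.01% Tween-20; complex preformed 30 min RT, then compounds (top 110 uM) 30 min RT, beads 20 min dark.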
HP1b chromo inh: HP1-beta chromodomain-methylated histone interaction inhibition; P83916; AlphaScreen HP1-beta / biotin-H3K9me3 peptide binding; Potency, µM (titrated, usually from 114 µM), hits mostly inhibitors; 0.56% of 390,000 active; AID 540317; also: nearly all actives have a fitted effect of over 70% in size
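HP1-beta protein (50 nM final) preincubated 30 min at room temperature with biotinylated H3(1-18)K9me3 peptide (50 nM) in PBS pH 7.4, 0.01% Tween-20, then compound added for 30 min. AlphaScreen streptavidin donor/nickel chelate acceptor beads (10 ug/mL final), 30 min dark, luminescence read.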
PLK1 PBD inh: PLK1 (human) polo-box domain binding inhibition | P53350 | Plk1 PBD binding of FITC phosphopeptide, fluorescence polarization | Potency, µM, actives largely listed as inhibitors | 2.8% of 360,000 active; also: series mostly up to about 57 µM; nearly all actives have a fitted effect of over 65% in size
A number is an active result; . = inactive; ? = inconclusive; / = not tested or not shown; [ ] = dose if it differs, or a comment. Calls follow the shape of the dose curve; as a rule, active = well fitted curve in the direction sought with a large enough effect; inconclusive = small, poorly fitted or top-dose-only effect, or another doubt; inactive = no such curve, though single readings can be large; an effect the other way counts as inactive or inconclusive.

SMILES	JMJD2A Tudor	G9a inh	ALOX12 inh	BAZ2B block	HP1b chromo inh	PLK1 PBD inh
NNc1nc2ccccc2nc1C(F)(F)F	.[11.4 µM]	8.9µM	?	.	.	19µM
COc1ccc(N2CCN(CNC(=O)c3ccccc3)CC2)cc1	.	/	.	.	.	.
O=C(Nc1cccc(Cl)c1)N(CCCN1CCOCC1)Cc1ccccc1F	.	.	.	.	.	.
CCCN1C(=S)SC(C)(C)C1/[N+]([O-])=C/c1cccnc1 (configuration not stated)	.[11.4 µM]	.	.	.	.	24µM
Cc1nn(C)cc1C1Nc2ccccc2C(=O)N1O (configuration not stated)	.	?	?	.	.	.
NC(=O)CC(NC(=O)c1cccc(Br)c1)c1ccc(N2CCN(c3ccc(F)cc3)CC2)c([N+](=O)[O-])c1 (configuration not stated)	?	45µM	.	?	.	.
Cc1cc(OCCN2CCCCCC2)ccc1[N+](=O)[O-]	?	25µM	?	56µM	?	.
COc1ccc(Nc2cc(C(=O)NCCCN(C)C3CCCCC3)c3ccccc3n2)c(OC)c1	20µM	?	.	/	?	/
Cc1cc(Cl)ccc1S(=O)(=O)NC1CCc2nn(C)c(=O)n2CC1 (configuration not stated)	/	/	.	/	/	/
OC[C@H]1O[C@@H](c2nc(-c3ccc(C4OCCO4)cc3)no2)[C@H](O)[C@@H]1O	/	/	.	/	/	.
CCN(CCCNC(=O)C1CCC(=O)N1Cc1ccccc1Cl)c1cccc(C)c1 (configuration not stated)	.	45µM	.	?	.	.
NC(=O)c1ccc(NC(=O)COc2coc(CN3CCc4ccccc4C3)cc2=O)cc1	.	50µM	.	?	.	.
CCn1c(SCC(=O)Nc2nc(-c3ccc(C)cc3)cs2)nnc1-c1ccccc1	.	.	.	.	.	.
CCc1cc(=O)oc2c(CN3CCN(C)CC3)c(O)ccc12	.	.[2.33 µM]	.	.	.	.
CCCc1cc(=O)c2c(O)cccc2o1	.	.	.	.	.	.
CCOc1cccc(C2/C(=C(\O)c3ccc4c(c3)OCCO4)C(=O)C(=O)N2Cc2ccncc2)c1 (configuration not stated)	.	.	.	.	.	.
Cn1nnnc1NCc1ccc(Cl)cc1	.	.	.	.	.	.
CCn1cnc2c1c(=O)n(CC(=O)NCCc1cccc(F)c1)c(=O)n2Cc1ccccc1	/	/	.	/	/	/
CCOc1ccc(NC(=O)NCc2cccnc2)cc1	.	?	.	.	.	27µM
CN1CCc2c(n(CC(O)CNCc3ccccc3)c3ccccc23)C1=O (configuration not stated)	.	50µM	.	.	.	.
CCCOc1ccc(C(=O)NNC(=S)NC(=O)c2ccccc2)cc1	?	?	35.5µM	.	.	.
COc1cc(OC)nc(Oc2ccccc2C=O)n1	.	/	.	/	.	.
Cc1cccc(-c2noc(CNC(=O)COc3cc(C)cc(C)c3C)n2)c1	/	/	.	/	/	/
O=Cc1c(N2CCC3(CC2)OCCO3)nc2ccccn2c1=O	.	.	.	.	.	.
O=C1c2cccnc2C(=O)N1C1CCCCC1	.	.	.	79µM	.	.
SMILES	JMJD2A Tudor	G9a inh	ALOX12 inh	BAZ2B block	HP1b chromo inh	PLK1 PBD inh
CCN1c2cc(C(=O)Nc3cc(OC)c(OC)c(OC)c3)ccc2C(=O)N2CCCC21 (configuration not stated)	/	/	.	/	/	/
COC(=O)c1sc(=S)n(-c2cccc(Cl)c2)c1N	.	.[0.501 µM]	?	.	.	8.4µM
Cc1ccc2c(C)nc(Nc3nc(CSc4nnc(C)s4)cc(=O)[nH]3)nc2c1	.	.	.	.	.	.
Cc1ccc(/C=N/NC(=O)Cn2nc(C)c([N+](=O)[O-])c2C)o1	.	50µM	.	.	.	.
Cc1cccc(CSc2nnc(CCNC(=O)OC(C)(C)C)o2)c1	.	.	7.9µM	.	.	.
O=c1[nH][nH]c2c1C(c1cccc(C(F)(F)F)c1)OC(CCc1ccccc1)C2 (configuration not stated)	/	/	.	/	/	.
Cc1ccc(-c2nc3ccccc3o2)cc1NC(=S)NC(=O)c1cc2ccccc2o1	.	50µM	.	.	.	.
CCCc1cc(C(N)=O)c(NC(=O)c2ccoc2C)s1	?	?	32µM	.	?	30µM
O=C1NN=C(CSc2n[nH]c(=S)s2)CS1	18µM	2.5µM	?	79µM	.	?
COc1ccc(-c2c(N)nnc3c2[nH]c2ccccc23)cc1OC	.[11.4 µM]	.	?	.	.	?
Nc1nonc1-n1nnc(C(=O)N/N=C/c2cccc(Cl)c2)c1CN1CCCC1	?	/	.	/	.	30µM
Clc1cccc(N/N=C(\Cc2nc3ccccc3[nH]2)c2ccccc2)c1	?	25µM	13µM	.	.	.
N/C(=N\NC(=O)c1cccc(F)c1)c1cc2ccccc2oc1=O	.	/	.	.	?	.
N#CC1(C#N)C2=C(CCCC2)NC(c2ccccc2)C1(C#N)C#N (configuration not stated)	/	18µM	/	50µM	/	/
COc1ccc(NS(=O)(=O)c2cc(NC(=O)C3CC3)ccc2N2CCCCC2)cc1	.	.	.	/	.	.
CCCC(CCC)C(=O)Nc1cccc(-c2nc3cccnc3s2)c1C	?	?	?	?	.	/
CC(C)(C)OC(=O)NCCCCCNC(=O)c1nc[nH]c1C(=O)NCc1ccc(CNC(=O)OC(C)(C)C)cc1	.	/	.	/	.	.
S=c1[nH]nc(-c2cccc(Cl)c2)n1Cc1ccccc1	?	?	?	.	.	.
COc1cnc(-c2cccc(C(F)(F)F)c2)[nH]c1=O	.	/	.	.	.	.
CCc1nn2c(=O)cc(COc3cccc(NC(=O)c4ccco4)c3)nc2s1	25µM	/	.	?	.	27µM
Cc1ccc(NC2c3ccccc3C(=O)N2c2cccnc2)cc1 (configuration not stated)	.	.	.	.	.	.
O=C(CCS(=O)(=O)Cc1ccccc1)N1CCN(Cc2ccccc2)CC1	.	50µM	.	.	.	.
COc1ccc(-c2cc3c(c(OC)c2)OCCNC3)nn1	/	/	.	/	/	/
O=C(Nc1ccc(N2CCCCC2)cc1)c1cncc(Br)c1	.	79µM	?	?	.	.
CC1CCCC(C)N1C(=O)c1ccc(CS(=O)(=O)c2ccccc2)cc1 (configuration not stated)	.	.	.	.	.	.
Cc1cc(OC(=O)c2ccccc2Cl)cc(=O)n1C	.	.[12.7 µM]	.	.	.	26.7µM
Cc1ccc(NC(=O)c2cc3cccc([N+](=O)[O-])c3[nH]2)cc1	.	?	.	.	.	.
Cc1cccc(NC(=S)N(CCCN2CCCC2)Cc2cccn2Cc2ccc(Cl)cc2)c1	?	45µM	?	?	.	.
CCCCN(CCCC)CC(O)COc1ccc(Br)cc1 (configuration not stated)	1.4µM	7.9µM	.	32µM	?	.
COC(=O)c1ccc(NC(=O)CN2CCN(S(=O)(=O)c3cc(Cl)ccc3OC)CC2)cc1	.	35µM	.	.	.	.
